# From PubChem BioAssay AID2313 (Broad Institute, 2010)
# The campaign covered roughly 22,000 compounds. About 460 (2.1%) were called active. About 2% were inconclusive and are not listed. The sample holds actives, similar compounds and a random draw of the others, so the mix is not that of the screen. A number with no mark means an inactive call.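 The calls were made as follows: active = mean inhibition across valid replicates above about 65% (limit read from the data); inconclusive = mean under the limit, yet half or more replicates past it; inactive = the rest.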
# Test: Hedgehog pathway signaling inhibitors, primary screen, luminescence, Shh-LIGHT2 cells, Gli-luciferase (AID 2313);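 also: pathway switched on by Shh-conditioned medium diluted 1 in 25 in low serum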
# Conditions: Shh-LIGHT2 Gli-luciferase reporter, 30 h; hits give high values
row,Compound,inhibition
1,C[C@@H]1CN([C@@H](C)CO)C(=O)c2cc(NC(=O)c3ccncc3)ccc2O[C@H]1CN(C)Cc1ccc(C(=O)O)cc1,13.9%
2,Cc1ccc(Nc2nc(C)cc(C)c2C(N)=O)cc1,-37.3%
3,C[C@@H]1CN([C@@H](C)CO)C(=O)c2cccc(NC(=O)c3cnccn3)c2O[C@H]1CN(C)S(=O)(=O)c1cccs1,36.2%
4,C[C@H](CO)N1C[C@H](C)[C@H](CN(C)S(=O)(=O)c2cccs2)Oc2ccc(NC(=O)Nc3ccccc3)cc2C1=O,-3.56%
5,Cc1ccc(S(=O)(=O)N(C)C[C@@H]2Oc3c(NC(=O)C4CC4)cccc3C(=O)N([C@H](C)CO)C[C@H]2C)cc1,-12.6%
6,C[C@H]1CN([C@@H](C)CO)C(=O)Cc2cc(NC(=O)Nc3ccccc3)ccc2O[C@H]1CN(C)S(=O)(=O)c1cn(C)cn1,-32.8%
7,Cc1noc(C)c1NC(=O)Nc1cccc2c1O[C@@H](CN(C)C(=O)Nc1ccc(C(F)(F)F)cc1)[C@@H](C)CN([C@@H](C)CO)C2=O,1.09%
8,COc1ccc(CN(C)C[C@H]2OCCCC[C@@H](C)Oc3ccc(NC(=O)Nc4cccc5ccccc45)cc3C(=O)N([C@H](C)CO)C[C@@H]2C)cc1,17.8%
9,Cc1noc(C)c1S(=O)(=O)N(C)C[C@@H]1Oc2c(NS(=O)(=O)c3cn(C)cn3)cccc2C(=O)N([C@H](C)CO)C[C@@H]1C,-16%
10,C[C@@H]1CN([C@H](C)CO)C(=O)c2cc(NS(=O)(=O)c3ccc(F)cc3)ccc2O[C@H]1CN(C)C(=O)Nc1cccc2ccccc12,-17%
11,C[C@@H]1CN([C@H](C)CO)C(=O)c2cccc(NS(=O)(=O)c3ccc(Cl)cc3)c2O[C@@H]1CN(C)Cc1ccc(Oc2ccccc2)cc1,23.8%
12,Oc1ccc(-n2cccc2)cc1,30.8%
13,CCOC(=O)c1cc2ccccc2nc1C,-33.8%
14,CNC[C@@H]1Oc2c(NC(=O)Nc3ccc(F)cc3)cccc2C(=O)N([C@@H](C)CO)C[C@@H]1C,15.5%
15,COc1cc([C@H]2OC[C@H]3[C@@H]2CO[C@@H]3c2cc(OC)c(O[C@@H]3O[C@H](CO)[C@@H](O)[C@H](O)[C@H]3O)c(OC)c2)cc(OC)c1O,2.06%
16,CC(C)NC(=O)N(C)C[C@@H]1Oc2ccc(NS(=O)(=O)c3cn(C)cn3)cc2C(=O)N([C@@H](C)CO)C[C@@H]1C,8%
17,CC1(C)CC[C@]2(C(=O)O)CC[C@]3(C)C(=CCC4[C@@]5(C)CC[C@H](OC6O[C@H](CO)[C@@H](O)[C@H](O[C@@H]7O[C@H](CO)[C@@H](O)[C@H](O)[C@H]7O)[C@H]6O)C(C)(C)C5CC[C@]43C)[C@@H]2C1 (stereo partly drawn),107% (active)
18,O=c1n(Cc2ccccc2)c2ccccc2n1Cc1ccccc1,96.1% (active)
19,C=C1CCC2C(C)(C)C(O)CCC2(C)C1CC/C(C)=C/C(=O)O (stereo not drawn),4.62%
20,Cc1ccc(S(=O)(=O)Nc2ccc3c(c2)C(=O)N([C@H](C)CO)C[C@H](C)[C@H](CN(C)S(=O)(=O)c2ccc(F)cc2)OCCCC[C@@H](C)O3)cc1,-17.8%
21,Cc1ccc(S(=O)(=O)N(C)C[C@H]2Oc3c(NS(=O)(=O)c4ccc(Cl)cc4)cccc3C(=O)N([C@H](C)CO)C[C@@H]2C)cc1,-17.4%
22,C[C@H]1CN([C@@H](C)CO)C(=O)Cc2cc(NC(=O)CCC(F)(F)F)ccc2O[C@H]1CN(C)C(=O)NC1CCCCC1,-30.3%
23,CC(C)(O)C1=CCC23COC(C2)C(O)(C(=O)O)CCC13 (stereo not drawn),12.8%

row,Compound,inhibition
1,O=C1c2ccccc2C(=O)N1CC1OCc2ccccc2CO1,-41.8%
2,C[C@@H]1CN([C@@H](C)CO)C(=O)Cc2cc(NC(=O)Nc3ccc4c(c3)OCO4)ccc2O[C@@H]1CN(C)S(=O)(=O)c1ccc(Cl)cc1,38.3%
3,CC(C)NC(=O)Nc1ccc2c(c1)C(=O)N([C@@H](C)CO)C[C@@H](C)[C@H](CN(C)Cc1ccc(C(=O)O)cc1)O2,-19.8%
4,Cc1ccc(S(=O)(=O)Nc2ccc3c(c2)C(=O)N([C@H](C)CO)C[C@@H](C)[C@H](CN(C)Cc2ccccc2)O3)cc1,15.5%
5,COc1ccc(NC(=O)Nc2ccc3c(c2)CC(=O)N([C@@H](C)CO)C[C@@H](C)[C@@H](CN(C)Cc2ccc(C(F)(F)F)cc2)O3)cc1,13.9%
6,C[C@H](CO)N1C[C@H](C)[C@H](CN(C)C(=O)NC2CCCCC2)Oc2c(NC(=O)C3CC3)cccc2C1=O,-11.9%
7,C[C@@H]1O[C@@H](O[C@H]2[C@@H](Oc3cc(O)c4c(c3)O[C@H](c3ccc(O)cc3)CC4=O)O[C@H](CO)[C@@H](O)[C@@H]2O)[C@H](O)[C@H](O)[C@H]1O,-8.61%
8,C[C@@H]1CN([C@H](C)CO)C(=O)c2cccc(NC(=O)NC3CCCCC3)c2O[C@@H]1CN(C)CC1CCCCC1,23.2%
9,Cc1ccc(C(=O)c2coc3ccc(O)c(CN(C)C)c23)cc1,38.9%
10,CCN1C(=O)c2cccc3c(NC(=S)NC(=O)c4ccccc4)ccc1c23,86.3% (active)
11,Oc1ccc(CN2CCCC2)c2cccnc12,85% (active)
12,C[C@H]1CN([C@@H](C)CO)C(=O)c2cc(NC(=O)Cc3cn(C)c4ccccc34)ccc2O[C@@H]1CN(C)Cc1ccc(Cl)c(Cl)c1,15.9%
13,C[C@@H]1CCCCO[C@@H](CN(C)C(=O)Nc2cccc3ccccc23)[C@@H](C)CN([C@H](C)CO)C(=O)c2cc(NS(C)(=O)=O)ccc2O1,33.2%
14,Cc1cc(C)n2nc(-c3ccc(C(C)(C)C)cc3)cc2n1,-92.6%
15,C[C@@H]1CN([C@H](C)CO)C(=O)c2cc(NC(=O)c3ccncc3)ccc2O[C@H]1CN(C)Cc1ccc(Oc2ccccc2)cc1,73.2% (active)
16,CC1(C)CC[C@]2(C(=O)O[C@@H]3O[C@H](CO)[C@@H](O)[C@H](O)[C@H]3O)CC[C@]3(C)C(=CCC4[C@@]5(C)CC[C@H](O[C@@H]6O[C@H](C(=O)O)[C@@H](O[C@@H]7OC[C@H](O)[C@H](O)[C@H]7O)[C@H](O)[C@H]6O)C(C)(C)C5CC[C@]43C)C2C1 (stereo partly drawn),35.4%
17,O=C(Oc1ccc(Cl)cc1)c1csc(C2COc3ccccc3O2)n1 (stereo not drawn),-8.84%
18,CC(C)NC(=O)N(C)C[C@H]1Oc2c(NC(=O)c3ccncc3)cccc2C(=O)N([C@@H](C)CO)C[C@H]1C,10.7%
19,CC1OC(OC2C(OC3C(O[C@H]4CC[C@@]5(C)C(CC[C@]6(C)C5CC=C5[C@@H]7CC(C)(C)C[C@@H](O)[C@]7(C)CC[C@]56C)C4(C)C)OC(C(=O)O)C(O)C3O)OC(CO)C(O)C2O)C(O)C(O)C1O (stereo partly drawn),7.2%
20,C[C@H]1CN([C@@H](C)CO)C(=O)c2cccc(NC(=O)c3ccncc3)c2O[C@H]1CN(C)C,-21.4%
21,COc1ccc(NC(=O)N(C)C[C@@H]2Oc3c(NC(=O)NC4CCCCC4)cccc3C(=O)N([C@H](C)CO)C[C@H]2C)cc1,-15.5%
22,CCN(c1ccccc1)S(=O)(=O)c1ccc(C)cc1,-25.3%
23,C[C@@H]1CN([C@H](C)CO)C(=O)Cc2cc(NC(=O)CCCN(C)C)ccc2O[C@H]1CN(C)CC1CCCCC1,18.8%

row,Compound,inhibition
1,COc1ccc(CN(C)C[C@H]2Oc3c(NS(=O)(=O)c4ccccc4)cccc3C(=O)N([C@H](C)CO)C[C@@H]2C)cc1,-36.7%
2,CC[C@]1(O)C[C@@H]2CN(CCc3c([nH]c4ccccc34)[C@@](C(=O)OC)(c3cc4c(cc3OC)N(C)[C@H]3[C@@](O)(C(=O)OC)[C@H](OC(C)=O)[C@]5(CC)C=CCN6CC[C@]43[C@@H]65)C2)C1,88.5% (active)
3,Cc1cc(=O)[nH]c(SCc2cn3c(C)cc(C)nc3n2)n1,-20.5%
4,COc1ccc(S(=O)(=O)Nc2ccc3c(c2)CC(=O)N([C@H](C)CO)C[C@H](C)[C@H](CN(C)CC2CC2)O3)cc1,-6.58%
5,C[C@@H]1O[C@@H](Oc2cc(O)c3c(=O)c(O[C@@H]4O[C@@H](C)[C@H](O)[C@@H](O)[C@H]4O)c(-c4ccc(O)cc4)oc3c2)[C@H](O)[C@H](O)[C@H]1O,-11.3%
6,C[C@H]1CN([C@@H](C)CO)C(=O)c2cccc(NS(=O)(=O)c3ccc(F)cc3)c2O[C@@H]1CN(C)Cc1ccncc1,3.57%
7,COc1ccc(S(=O)(=O)Nc2cccc3c2O[C@H](CN(C)C(=O)Nc2cccc4ccccc24)[C@H](C)CN([C@@H](C)CO)C3=O)cc1,46.2%
8,COc1ccc(S(=O)(=O)N(C)C[C@@H]2OCCCC[C@@H](C)Oc3ccc(NS(C)(=O)=O)cc3C(=O)N([C@H](C)CO)C[C@@H]2C)cc1,54.6%
9,CCCC(=O)Nc1ncnc2c1ncn2C1O[C@@H]2COP(=O)(O)O[C@H]2[C@H]1OC(=O)CCC (stereo partly drawn),-62.8%
10,COc1ccc(CN(C)C[C@H]2Oc3c(NC(=O)C4CC4)cccc3C(=O)N([C@@H](C)CO)C[C@H]2C)cc1,-3.41%
11,COc1ccc(NC(=O)N(C)C[C@@H]2Oc3c(NC(=O)c4ccc(-c5nccs5)cc4)cccc3C(=O)N([C@H](C)CO)C[C@@H]2C)cc1,20.7%
12,COc1ccc(S(=O)(=O)N(C)C[C@H]2Oc3ccc(NC(=O)Nc4c(C)noc4C)cc3C(=O)N([C@@H](C)CO)C[C@@H]2C)cc1,14.6%
13,C[C@@H]1CCCCO[C@H](CN(C)Cc2ccc(Cl)c(Cl)c2)[C@@H](C)CN([C@H](C)CO)C(=O)c2cc(NS(=O)(=O)c3cn(C)cn3)ccc2O1,-46.4%
14,O=C(O)CCC(=O)N(Cc1ccccc1)Cc1cn(-c2ccccc2)nc1-c1cccnc1,-8.01%
15,COc1cc(/C=C2\Oc3cc(O)cc(O)c3C2=O)ccc1O,3.42%
16,C[C@H](CO)N1C[C@H](C)[C@@H](CN(C)S(=O)(=O)c2ccc(Cl)cc2)Oc2ccc(NS(=O)(=O)c3cn(C)cn3)cc2C1=O,25.4%
17,Cc1noc(C)c1S(=O)(=O)Nc1ccc2c(c1)CC(=O)N([C@H](C)CO)C[C@@H](C)[C@@H](CN(C)Cc1ccncc1)O2,48%
18,C[C@H](CO)N1C[C@H](C)[C@@H](CN(C)Cc2ccc(C(F)(F)F)cc2)Oc2c(NC(=O)NC3CCCCC3)cccc2C1=O,23.9%
19,Cc1ccc(NC(=O)c2cccc(N(C)C)c2)cc1NC(=O)c1ccc(O)cc1,83.8% (active)
20,Cc1ccc(-c2c[n+](=O)c3c(n2[O-])CCC3)cc1,-26.9%
21,Cc1ccc(S(=O)(=O)N(C)C[C@H]2Oc3ccc(NC(=O)C4CC4)cc3C(=O)N([C@H](C)CO)C[C@H]2C)cc1,2.25%
22,COC(=O)c1sc(SC)c(-c2ccn(S(=O)(=O)c3ccc(Cl)cc3)n2)c1C,14.7%
